Data published in PubChem BioAssay AID1159580 (chemical genetic matrix, 2015).
The campaign covered roughly 5,500 compounds. About 2,000 (36%) were called active. Another 18% or so got no clear call; they are omitted. Rule as the data show it: active = normalized growth mostly below about 0.91 (no sharp cut-off); inconclusive = no clear call, values can overlap the other calls; inactive = mostly above about 0.92. The list shows a part of the results.

Assay: chemical genetic growth profiling, strain panel (AID 1159580);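 also: tested at 20 µM; growth read once vehicle control cultures reached saturation at 30 °C; 1 = growth at the plate median or of vehicle wells; lower values mean less growth of the strain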
Conditions: S. cerevisiae deletion strains, growth OD

Measured: normalized growth

O=S(=O)(NC(=S)Nc1ccc(Cl)c(Cl)c1)c1ccccc1
inactive: locus YAR019C, strain CDC15, active compounds read low 1.01 | locus YBL105C, strain PKC1, active compounds read low 1.01 | locus YBR135W, strain CKS1, active compounds read low 0.997 | locus YBR136W, strain MEC1, active compounds read low 1 | locus YBR160W, strain CDC28, active compounds read low 1 | locus YDL017W, strain CDC7, active compounds read low 1.01 | locus YDL028C, strain MPS1, active compounds read low 1 | locus YDL101C, strain DUN1, active compounds read low 1.01 | locus YDL108W, strain KIN28, active compounds read low 1 | locus YDL132W, strain cdc53, active compounds read low 0.993 | locus YDL214C, strain PRR2, active compounds read low 1.02 | locus YDR052C, strain DBF4, active compounds read low 1.01 | locus YDR054C, strain cdc34, active compounds read low 1.01 | locus YDR226W, strain ADK1, active compounds read low 0.991 | locus YDR477W, strain SNF1, active compounds read low 1.02 | locus YER123W, strain YCK3, active compounds read low 1 | locus YER133W, strain GLC7, active compounds read low 1.01 | locus YFL009W, strain cdc4, active compounds read low 1.01 | locus YFL029C, strain CAK1, active compounds read low 1 | locus YFR003C, strain YPI1, active compounds read low 1 | locus YFR019W, strain FAB1, active compounds read low 1 | locus YFR028C, strain CDC14, active compounds read low 1 | locus YGR040W, strain KSS1, active compounds read low 1.01 | locus YGR052W, strain FMP48, active compounds read low 1.12 | locus YGR092W, strain DBF2, active compounds read low 0.988 | locus YHR030C, strain SLT2, active compounds read low 1.1 | locus YHR079C, strain IRE1, active compounds read low 1 | locus YHR082C, strain KSP1, active compounds read low 1.09 | locus YHR205W, strain SCH9, active compounds read low 0.995 | locus YIL147C, strain SLN1, active compounds read low 1 | locus YJL095W, strain BCK1, active compounds read low 1.05 | locus YJL128C, strain PBS2, active compounds read low 0.995 | locus YJL157C, strain FAR1, active compounds read low 1.01 | locus YJR016C, strain ILV3, active compounds read low 0.995 | locus YJR066W, strain TOR1 (second series), active compounds read low 0.992 | locus YJR066W, strain TOR1, active compounds read low 1.13 | locus YKL048C, strain ELM1, active compounds read low 1.02 | locus YKL067W, strain YNK1, active compounds read low 0.995 | locus YKL101W, strain HSL1, active compounds read low 1 | locus YKL193C, strain SDS22, active compounds read low 1 | locus YKL203C, strain TOR2, active compounds read low 1.07 | locus YLR113W, strain HOG1, active compounds read low 1.03 | locus YLR133W, strain CKI1, active compounds read low 1.01 | locus YLR403W, strain SFP1, active compounds read low 1.02 | locus YML070W, strain DAK1, active compounds read low 0.999 | locus YMR001C, strain CDC5, active compounds read low 1 | locus YMR205C, strain PFK2 (second series), active compounds read low 1 | locus YMR277W, strain FCP1, active compounds read low 1 | locus YNL006W, strain LST8, active compounds read low 0.984 | locus YNL020C, strain ARK1, active compounds read low 1 | locus YNL161W, strain CBK1, active compounds read low 0.996 | locus YNL183C, strain NPR1, active compounds read low 0.986 | locus YNL207W, strain RIO2, active compounds read low 1.01 | locus YNL222W, strain SSU72, active compounds read low 0.995 | locus YNL307C, strain MCK1 (second series), active compounds read low 0.987 | locus YOL078W, strain AVO1, active compounds read low 1 | locus YOL136C, strain PFK27, active compounds read low 1 | locus YOR061W, strain CKA2, active compounds read low 1.02 | locus YOR119C, strain RIO1, active compounds read low 1.13 | locus YOR231W, strain MKK1, active compounds read low 1.02 | locus YOR329C, strain SCD5, active compounds read low 1.01 | locus YPL031C, strain PHO85, active compounds read low 1.02 | locus YPL153C, strain RAD53, active compounds read low 1 | locus YPL204W, strain HRR25, active compounds read low 0.999 | locus YPL209C, strain IPL1, active compounds read low 0.996 | locus YPL256C, strain CLN2, active compounds read low 1.01 | locus YPR025C, strain CCL1, active compounds read low 0.998 | locus YPR106W, strain ISR1, active compounds read low 1.01 | locus YPR111W, strain DBF20, active compounds read low 0.994 | strain NNK1, active compounds read low 1 | strain TSCII, active compounds read low 0.999
